# From PubChem BioAssay (NCI)
# The panel holds about 83,000 compounds, 20% with a hit somewhere; the sample as a whole holds those more often.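 Assay: single dose, 48 h. Readout: percent growth (0 = no net growth; negative = cell death). Active: <10.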 Values without a mark were called inactive. Calls of active or inactive are those of the source.
# System: HL-60(TB) leukemia
# Test: NCI-60 one-dose screen, 48 h (100 = growth as untreated, 0 = no growth, -100 = all killed)
# Conditions: 10 µM unless noted
row,Compound,growth
1,Cc1cc(C)c(S(=O)O)c(C)c1,102%
2,COc1cc2cc(Oc3ccc(NC(=O)Nc4cccc(C(F)(F)F)c4)cc3)c(C)nc2cc1OC,-24.8% (active)
3,COc1ccc2c(c1)N(Cc1ccc(Cl)cc1)CCC2N1CCCC1=O (stereo not given),53.9%
4,CCC(c1ccc(OC)cc1)C(CC)c1ccc(OCC[N+](C)(C)C)cc1 (stereo not given),-17.4% (active)
5,COc1ccc(/C=C/c2c(C(=O)/C=C/c3ccc(C(F)(F)F)cc3)c(C)nc3ccccc23)cc1,-21.7% (active)
6,CCOC(=O)c1c2c(c(C)n1Cc1ccccc1)-c1nc(N)ncc1CC2,96.2%
7,COc1ccc(-c2cnc3ccccc3n2)cc1,97%
8,O=C(N/N=C/c1ccc(Oc2ccccc2)cc1)c1cnn2c1NC(c1ccccc1)C2 (stereo not given),78.6%
9,CCCCC/C(C=C(C#N)C#N)=C/c1ccccc1,6.33% (active)
10,Cc1ccc2c(n1)C(=O)C(Br)=C(C1CCCC1)C2=O,76.1%
11,COc1ccc2c(c1)[nH]c(=O)c1c3cccc(F)c3cn21,11.2%
12,CC(=O)c1nc2ccccc2n1CCN1CCN(C)CC1,8.01% (active)
13,COc1ccc(-c2nc(N3CCCC3=O)sc2Br)cc1OC,101%
14,COc1cc2nc3cc([N+](=O)[O-])ccc3c(NCCCNCCO)c2cc1OC,-25.3% (active)
15,Cn1cc(-c2csc(-c3cn(CCO)c4ccc(F)cc34)n2)c2cccnc21,50.2%
16,O=C(Nc1nc(-c2ccccc2)cs1)c1cc(-c2ccc(Br)cc2)nc2ccccc12,31.5%
17,CC(=O)OC[C@]12CC[C@@H](c3cn(Cc4ccc(Cn5cc([C@@H]6CC[C@]7(COC(C)=O)CC[C@]8(C)[C@H](CC[C@@H]9[C@@]%10(C)CC[C@H](OC(C)=O)C(C)(C)[C@@H]%10CC[C@]98C)[C@@H]67)nn5)cc4)nn3)[C@@H]1[C@H]1CC[C@@H]3[C@@]4(C)CC[C@H](OC(C)=O)C(C)(C)[C@@H]4CC[C@@]3(C)[C@]1(C)CC2,90.5%
18,COc1ccc(C(=O)c2cc3c(N)c(C(=O)Nc4cccc(Cl)c4)sc3nc2C)cc1,-45.3% (active)
19,CCOC(=O)c1ccc(Nc2ncnc3c2cnn3-c2cccc(F)c2)cc1,109%
20,c1ccc(-c2n[nH]c(-c3ccccn3)n2)nc1,105%

row,Compound,growth
1,O=C1OCC2=C1C(c1ccc3c(c1)OCO3)CC(=O)N2c1cccc(Cl)c1 (stereo not given),95.6%
2,ClC1=C(Cl)C(Cl)=C(Cl)C1=Cc1ccccc1,-8.87% (active)
3,CC1OC(C(=O)N2CCN(CCO)CC2)CC1COC1CCCCC1 (stereo not given),98.3% [50 µM]
4,COc1c(C(=O)/C=C/c2ccc(C)o2)c(O)cc2occc12,44.6%
5,Cn1cc(C(=O)c2nc(-c3cn(C)c4ccc(F)cc34)no2)c2cc(F)ccc21,93.3%
6,CCCCc1ccc(N=Nc2ccc(OCC[N+](C)(C)C)cc2)cc1,25.2%
7,CC1(C)COC(=S)N1,80.3%
8,CN=S(=O)(NC(=O)c1ccc(Cl)cc1Cl)c1ccc(Br)s1 (stereo not given),108%
9,Cc1ncc(C(=O)Nc2ccc(CN3CCN(C)CC3)c(C(F)(F)F)c2)cc1C#Cc1c(N)ncc2ccc(F)cc12,9.43% (active)
10,COc1ccc(-c2nc3sccn3c2-c2ccnc(NCCCNS(=O)(=O)c3ccc4ccccc4c3)n2)cc1,66.1%
11,CCOc1ccc2nc(SCc3nc4n(n3)S(=O)(=O)c3ccccc3N4C)sc2c1,12.9%
12,CS(=O)(=O)Nc1cncc(-c2ccc3ncnc(Nc4cncc(Cl)c4)c3c2)c1,71.5%
13,COc1cc(/C=C/c2c(C(C)=O)c(C)nc3ccccc23)cc(OC)c1OC,0.0645% (active)
14,NC(CSC(c1ccccc1)(c1ccccc1)c1ccc(Cl)cc1)C(=O)O (stereo not given),-40.5% (active)
15,O/N=C1\CCC2CCCCC2C1 (stereo not given),98.8%
16,COc1ccc2[nH]c(-c3ccccc3)c(/C=C(\C#N)S(=O)(=O)c3ccccc3)c2c1,1.53% (active)
17,N#CN1CC[C@H](C(=O)Nc2cc3cc(C(N)=O)ccc3cn2)C1,-37.1% (active)
18,C=CCS(C)(=O)=O,104%
19,O=C(Nc1ccc(Cl)cc1)Nc1ccc(Nc2nncc3ccccc23)cc1,18.1%
20,Clc1ccc(-c2n[nH]c3c2Cc2ccccc2-3)cc1Cl,100%
